# About 3,900 (1.1%) of roughly 360,000 compounds were called active.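 The calls were made as follows: active = mean replicate inhibition score of at least 50 and every replicate individually at or above 50; inconclusive = only one of the two criteria met; inactive = mean below 50 and not all replicates reaching 50.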 The full list was thinned out, with actives kept by preference.
# Assay: blockers of JRFL envelope-mediated fusion – HeLa-JRFL effector, CEM21 target cells, luciferase, primary screen (AID 651610);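 also: 0% = plate neutral controls and 100% = maraviroc near 300 nM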
# Conditions: HeLa-JRFL Env/CEM21 cell fusion, stronger effect = higher value; at 16.7 µM unless noted
row,SMILES,inhibition
1,OCCCNc1nccc(-c2cc(Nc3cccc(Cl)c3)ncn2)n1,95.7% [at 12.3 µM] (active)
2,COC(=O)[C@]12C[C@H](CC(=O)NCc3ccc(C)o3)C(=O)N(CCC3=CCCCC3)C1=C[C@H](C(C)(C)C)O[C@@H]2C,70.3% [at 12.3 µM] (active)
3,CCCCCCCCN1C(=O)[C@@H](CC(=O)NCCCC)C[C@@]2(C(=O)OC)C1=C[C@H](C(C)(C)C)O[C@@H]2C,39.6% [at 12.3 µM] (inactive)
4,O=C(Nc1cc(Cl)cc(Cl)c1)N[C@H]1CC[C@@H](CCNS(=O)(=O)c2cccc(F)c2)O[C@H]1CO,0.313% (inactive)
5,O=C(COc1ccccc1[N+](=O)[O-])N/N=C/c1ccc[nH]1,-18.2% [at 12.3 µM] (inactive)
6,CN(C)[C@@H]1C(=O)C(C(N)=O)=C(O)[C@@]2(O)C(=O)C3=C(O)c4c(O)ccc(Cl)c4[C@@H](O)[C@H]3C[C@@H]12,71.9% [at 12.3 µM] (active)
7,CCN(C(=O)CN1C(=O)/C(=C/c2ccc(F)cc2)SC1=S)C1CCS(=O)(=O)C1 (configuration not stated),-11.4% [at 12.3 µM] (inactive)
8,COc1ccc(CNc2nccs2)cc1,-9.44% [at 12.3 µM] (inactive)
9,COc1ccc(NC(=O)Nc2ccc3c(c2)C(=O)N([C@@H](C)CO)C[C@@H](C)[C@H](CN(C)C(=O)NC(C)C)OCCCC[C@H](C)O3)cc1,11.6% (inactive)
10,COc1ccc(-c2nn(C)c(=O)c3ccccc23)cc1NC(=O)COc1ccccc1,79.8% [at 12.3 µM] (active)
11,O=C(CSc1nc(O)c(Cc2ccccc2)c(=O)[nH]1)Nc1nc2c(s1)CCCC2,25.1% [at 12.3 µM] (inactive)
12,C[C@@H]1CCCCO[C@H](CN(C)S(=O)(=O)c2cccs2)[C@H](C)CN([C@H](C)CO)C(=O)c2cc(NC(=O)c3ccccc3)ccc2O1,21.5% (inactive)
13,COc1ccc2c3c(n(C)c2c1)[C@@H](CO)N(C(=O)Nc1cccc(F)c1)CC31CCN(Cc2nccs2)CC1,23.1% (inactive)
14,CCOC(=O)C(Cc1ccc(N)cc1)N1C(=O)c2ccccc2C1=O (configuration not stated),6.82% [at 12.3 µM] (inactive)
15,CCC(=O)N1C[C@H](C)[C@H](OC)CN(C)C(=O)c2cc(NC(=O)Nc3cccc(F)c3)ccc2OC[C@@H]1C,-5.04% (inactive)
16,NC(Cc1ccccc1)c1csc(Nc2cc(Oc3ccccc3)ncn2)n1 (configuration not stated),-44.1% [at 12.3 µM] (inactive)
17,C[C@@H]1CN([C@H](C)CO)C(=O)c2cc(-c3ccccc3F)cnc2O[C@H]1CN(C)C(=O)NC1CCCCC1,-1.88% (inactive)
18,O=C(CCN1CCCCC1)N[C@@H]1C=C[C@@H](CC(=O)N2CCC(Cc3ccccc3)CC2)O[C@H]1CO,3.09% (inactive)
19,CC(C)OCCCNc1nc2c(c(=O)n(Cc3ccccc3F)c(=O)n2C)n1C,4.04% [at 12.3 µM] (inactive)
20,CSCCC(NS(=O)(=O)c1ccc2c(c1)oc(=O)n2C)C(=O)NCc1ccccc1 (configuration not stated),-4.2% [at 12.3 µM] (inactive)
21,Cc1cccnc1C(NC(=O)C1CCN(Cc2ccc(Cl)c(Cl)c2)CC1)c1ccc(Cl)cc1 (configuration not stated),62.7% [at 12.3 µM] (active)

row,SMILES,inhibition
1,C[C@H](CO)N1C[C@H](C)[C@@H](CN(C)Cc2ccc(C(=O)Nc3ccccc3N)cc2)Oc2c(NC(=O)c3ccc(-c4nccs4)cc3)cccc2C1=O,-33.5% (inactive)
2,CCN1C[C@@H]2[C@@H]3C(=O)N(Cc4ccccc4)C(=O)[C@@H]3[C@](Cc3ccccc3)(C(=O)OC)N2C1=NC1CCCCC1,16.7% [at 12.3 µM] (inactive)
3,CCN(CC)CCCN=Cc1c(O)n(-c2ccc(C)cc2)c(=O)c2ccccc12,-12.6% [at 12.3 µM] (inactive)
4,O=C(C[C@H]1C[C@H]2c3cc(NC(=O)c4ccc5c(c4)OCO5)ccc3O[C@H]2[C@@H](CO)O1)NCc1cccc(F)c1,-9.68% (inactive)
5,COc1cccc(CNCCc2c[nH]c3ccccc23)c1OCc1ccccc1F,79.1% [at 12.3 µM] (active)
6,COCC(=O)N1C[C@H](C)[C@@H](OC)CN(C)C(=O)c2cc(NC(=O)c3ccc(OC)cc3)ccc2OC[C@H]1C,-0.959% (inactive)
7,C[C@@H]1CN([C@@H](C)CO)C(=O)c2cc(NS(C)(=O)=O)ccc2O[C@@H](C)CCCCO[C@@H]1CN(C)S(=O)(=O)c1cn(C)cn1,-12% (inactive)
8,COc1ccc(CNC(=O)C[C@H]2CC[C@H](NC(=O)Nc3ccc4c(c3)OCO4)[C@H](CO)O2)cc1,15.7% (inactive)
9,COc1ccc(C(=O)Nc2nc(-c3ccc(S(=O)(=O)N4CCOCC4)cc3)cs2)cc1,93.5% [at 12.3 µM] (active)
10,COc1ccc(CCN2C(=O)N(c3ccc(OC)cc3)C(=O)C2CC(=O)Nc2ccc(OC)cc2)cc1 (configuration not stated),9.15% [at 12.3 µM] (inactive)
11,COc1ccc(NC(=O)Nc2ccc3c(c2)C(=O)N([C@@H](C)CO)C[C@@H](C)[C@@H](CN(C)Cc2ccncc2)OCCCC[C@@H](C)O3)cc1,-12.5% (inactive)
12,CC(C)(C)OC(=O)CNC(=O)c1[nH]cnc1C(=O)N[C@@H](Cc1ccccc1)C(=O)OCc1ccccc1,6.73% [at 12.3 µM] (inactive)
13,O=C(Nc1ccc(-c2ccccc2)cc1)[C@H]1[C@H](CO)[C@H]2Cn3c(cccc3=O)[C@H]2N1CC1CC1,-13.3% (inactive)
14,C[C@H](CO)N1C[C@H](C)[C@@H](CN(C)S(=O)(=O)c2ccccc2)Oc2ccc(NC(=O)Nc3ccc(F)cc3)cc2CC1=O,-10.6% (inactive)
15,CCCNC(=O)N1CCC2(CC1)CN(C(=O)CN1CCOCC1)[C@H](CO)c1[nH]c3cc(OC)ccc3c12,-5.75% (inactive)
16,O=C(C[C@H]1C=C[C@@H](NS(=O)(=O)c2ccc(F)cc2)[C@@H](CO)O1)NC1CCC1,11.3% (inactive)
17,CC(C)NC(=O)Nc1ccc2c(c1)C(=O)N([C@H](C)CO)C[C@H](C)[C@@H](CN(C)Cc1ccc(C(F)(F)F)cc1)OCCCC[C@@H](C)O2,76.6% [at 12.3 µM] (active)
18,Cc1cccc(N(CC(O)CN(C)C)S(=O)(=O)c2ccccc2)c1 (configuration not stated),-28.3% [at 12.3 µM] (inactive)
19,CO[C@@H]1CN(C)C(=O)c2ccc(NC(=O)c3ccc(F)cc3)cc2OC[C@H](C)N(C)C[C@H]1C,9.99% (inactive)
20,CCOC(=O)[C@@H]1[C@H]2COc3ccc(Br)cc3[C@H]2N2C(=O)N(c3ccc(C)cc3)C(=O)[C@@]12C,-52.6% [at 12.3 µM] (inactive)
21,C[C@@H]1CN([C@@H](C)CO)C(=O)c2cc(NC(=O)Cn3cnnn3)ccc2O[C@H]1CN(C)Cc1ccc(C(F)(F)F)cc1,12.3% (inactive)

# Source: PubChem BioAssay AID651610 (Broad Institute, 2012)
